Inconclusive results are not listed. Where a call stands in place of a potency, no number is given. Values without a mark were called inactive. Calls of active or inactive are those of the source. Calls come from the whole dose curve; as a rule, active = well fitted inhibition curve with a large enough effect; inconclusive = small, poorly fitted or top-dose-only effect; inactive = flat fitted curve, though single readings scatter.
molecular target: Aldehyde dehydrogenase, mitochondrial (Homo sapiens) (UniProt P05091); assay: qHTS for Inhibitors of the Aldehyde Dehydrogenase Family (ALDH2) Primary screen (AID 2061308); details: ALDH2 enzyme inhibition qHTS, 1536-well; series mostly up to 56 µM; note: nearly all actives have a fitted effect of over 55% in size

Question: How did the Potency turn out when `N#CC1=C(NC=NCc2ccccc2)Oc2ccc3ccccc3c2C1c1ccccc1` (stereo not given) was run?
Answer: inactive

Question: With `CN(CC(F)(F)F)c1nc(NCc2ccc(-c3cccnc3)cc2)c2ccccc2n1` as the molecule, how does the Potency read?
Answer: inactive

Question: With `COCOC1CCC(C(=O)Nc2ccc([S+](=O)([O-])Nc3nccs3)cc2)CC1` (stereo not given) as the molecule, how does the Potency read?
Answer: inactive

Question: How did the Potency turn out when `O=S(=O)(NC1CCCC(NS(=O)(=O)c2c(F)cccc2F)C1)c1ccc2c(c1)OCCO2` (stereo not given) was run?
Answer: inactive

Question: Which Potency does the source give for `CC1(C)CCc2cc(S(=O)(=O)N3CCN(S(=O)(=O)c4c(F)cccc4F)CC3)ccc2O1` here?
Answer: inactive

Question: For `COc1cccc(C2c3c(ncn(-c4cccc(C#N)c4)c3=N)Oc3ccc4ccccc4c32)c1` (stereo not given), which Potency is on record?
Answer: inactive

Question: Which Potency does the source give for `CC(=O)NC(c1cc(F)c2cccnc2c1O)C1CC1` (stereo not given) here?
Answer: inactive

Question: How did the Potency turn out when `Cc1cc(C)n2ncc(C(=O)Nc3ccc(C#N)cc3)c2n1` was run?
Answer: inactive

Question: `CS(=O)(=O)c1ccc(C(=O)OCC(=O)N2CCC(Cc3ccccc3)CC2)cc1[N+](=O)[O-]` was tested. Which Potency did it give?
Answer: inactive

Question: With `CCc1cccc(Nc2nn3c(=O)c4ccccc4nc3s2)c1` as the molecule, how does the Potency read?
Answer: inactive

Question: With `CS(=O)(=O)c1ccc(-c2csc(N3CCC(C(N)=O)CC3)n2)cc1` as the molecule, how does the Potency read?
Answer: inactive

Question: With `O=C(CSc1ncnc2sc3c(c12)CCCCC3)NCc1ccco1` as the molecule, how does the Potency read?
Answer: inactive

Question: `CN(C)[C@@H]1CCN(c2cccc(Nc3nn4c(=O)c5ccccc5nc4s3)c2)C1` was tested. Which Potency did it give?
Answer: inactive

Question: Which Potency does the source give for `CCOC(=O)c1ccoc1-c1ccc2ncnc(NCc3ccc(C)o3)c2c1` here?
Answer: inactive

Question: `O=C(OCC#CCSc1nnc(-c2cc3ccccc3cc2O)o1)c1ccc(F)cc1` was tested. Which Potency did it give?
Answer: inactive

Question: With `Cc1ccccc1S(=O)(=O)N1CCN(S(=O)(=O)c2ccc3c(c2)OCCO3)CC1` as the molecule, how does the Potency read?
Answer: inactive

Question: Which Potency does the source give for `CN1CCN(c2ccc(Nc3nc(-c4ccncc4)nc4ccccc34)cc2F)CC1` here?
Answer: inactive

Question: How did the Potency turn out when `Cc1csc(CNc2ncnc3ccc(-c4ccoc4)cc23)c1` was run?
Answer: inactive

Question: How did the Potency turn out when `COc1ccc2nc(-c3cccc(OCc4ccccc4)c3)sc2c1` was run?
Answer: inactive

Question: For `C[C@@H]1COCCN1c1cc(C2(S(C)(=O)=O)CC2)nc(-c2cccc3[nH]ccc23)n1`, which Potency is on record?
Answer: inactive

Question: Which Potency does the source give for `O=S(=O)(c1ccc2c(c1)OCCCO2)N1CCN(S(=O)(=O)c2c(F)cccc2F)CC1` here?
Answer: inactive

Question: With `O=C1CCCC2=C1C(c1[nH]ncc1Br)N=C(Nc1nc3ccccc3o1)N2` (stereo not given) as the molecule, how does the Potency read?
Answer: inactive

Question: For `Cc1cc(C)nc(NC(=S)N2CCN(c3cc(C(F)(F)F)nc(C)n3)CC2)c1`, which Potency is on record?
Answer: inactive

Question: With `Cc1ccc(S(=O)(=O)Nc2ccccc2C(=O)Nc2nc(-c3ccccc3)c(C)s2)cc1` as the molecule, how does the Potency read?
Answer: inactive

Question: `CC(C)Nc1nc(C#N)nc(Nc2ccccc2)n1` was tested. Which Potency did it give?
Answer: inactive

Question: How did the Potency turn out when `Cc1cccc(-c2ccc3ncnc(NCc4cc(C)cs4)c3c2)c1` was run?
Answer: inactive

Question: How did the Potency turn out when `Cc1c(Br)cc(F)c([S+](=O)([O-])N2CCN([S+](=O)([O-])c3ccc4c(c3)OCCO4)CC2)c1F` was run?
Answer: inactive

Question: With `C/C=C/C=C/C=C/C(=O)O[C@@H]1C=C(CO)[C@](O)(CO)[C@@]2(C)CCCC(C)(C)[C@H]12` as the molecule, how does the Potency read?
Answer: inactive

Question: For `CC(=O)OC1CC2C3(C)CCC(OC(=O)CC(=O)O)C(C)(C)C3CCC2(C)C2(C)CCC(C3(C)CCC(=O)O3)C12` (stereo not given), which Potency is on record?
Answer: inactive

Question: `Cc1ccc(OCCn2c(CCNC(=O)c3ccc4ccccc4c3)nc3ccccc32)cc1` was tested. Which Potency did it give?
Answer: inactive

Question: How did the activity change, negative = inhibition turn out when `CC(=O)O[C@@H]1C[C@]2(C)[C@@]3(CCC4[C@@]5(C)CC[C@H](O[C@@H]6O[C@H](C(=O)O)[C@@H](O)[C@H](O[C@@H]7O[C@H](CO)[C@H](O)[C@H](O)[C@H]7O[C@@H]7O[C@@H](C)[C@H](O)[C@@H](O)[C@H]7O[C@@H]7OC[C@](O)(CO)[C@H]7O)[C@H]6O[C@@H]6O[C@H](CO)[C@H](O)[C@H](O)[C@H]6O)C(C)(C)C5CC[C@]42C)O[C@@H](O)[C@]12C3CC(C)(C)[C@@H](OC(=O)/C=C/c1ccc(O)c(O)c1)[C@@H]2OC(=O)/C=C/c1ccccc1` (stereo not given in full) was run?
Answer: 3.11% [at 11.2 µM]

Question: How did the Potency turn out when `CC(=O)Nc1sc2c(c1-c1ncco1)CCNC2` was run?
Answer: inactive

Question: For `COC(=O)c1ccc(Nc2nc(-c3ccncc3)nc3ccccc23)cc1OC`, which Potency is on record?
Answer: inactive

Question: For `Cc1ccc(S(=O)(=O)Nc2cc([N+](=O)[O-])ccc2C(=O)Nc2nc(-c3ccccc3)cs2)cc1`, which Potency is on record?
Answer: inactive

Question: With `Cc1cc2c(s1)c1cnn(Cc3cccc([N+](=O)[O-])c3)c(=O)c1n2C` as the molecule, how does the Potency read?
Answer: inactive

Question: How did the Potency turn out when `CCC(=O)NC(c1cc(Cl)c2cccnc2c1O)C(C)C` (stereo not given) was run?
Answer: inactive

Question: Which Potency does the source give for `Cc1cc2c(s1)c1cnn(Cc3c(F)ccc(F)c3Cl)c(=O)c1n2C` here?
Answer: inactive

Question: `CN(C)CCNc1ncnc2ccc(-c3ccc4c(c3)OCO4)cc12` was tested. Which Potency did it give?
Answer: inactive

Question: How did the Potency turn out when `Cc1cc(N2C(=O)c3ccccc3C2=O)no1` was run?
Answer: inactive

Question: With `CC(=O)c1ccc(NC(=O)c2cnn3c(C)cc(C)nc23)cc1` as the molecule, how does the Potency read?
Answer: inactive
